# Measurements from PubChem BioAssay AID772 (SRMLSC, 2007).
# Out of some 3,300 compounds screened, about 20 (0.6%) were called active.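 The calls were made as follows: active = growth inhibition above 90%, meaning viable cell count cut by more than 90% versus vehicle controls; inactive = growth inhibition below 90%.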 For the sample, actives were picked, then their nearest neighbours and some compounds at random.
# Experiment: HT29 colon tumor cell growth inhibition, primary screen, imaging, high content imaging, 72 h, CellTiter-Glo (AID 772);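 as to condensed nuclei: condensed means nuclear area below control median minus 1.5 SD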
# Settings: HCS imaging cell count, at 10 µM, stronger effect = higher value; for condensed nuclei: measured here: percent cells with condensed nuclei
# [1] = measured here: ATP CellTiter-Glo viability
Structure (SMILES),growth inhibition,growth inhibition [1] [%],condensed nuclei [%]
Cc1ccc(N2C(=O)[C@@H]3[C@H](C2=O)C2CCCN2[C@@H]3C(=O)c2ccccc2)cc1 (some centres undefined),61.8% (inactive),9.87,4.55
CCOC(=O)/C(C#N)=C1\Nc2ccccc2N=C1N(CC(C)C)CC(C)C,15.8% (inactive),-0.53,3.37
CCOC(=O)CSc1nc(NC#N)nc(N(CC)CC)n1,-10.6% (inactive),-34.2,2.47
C=CCc1cccc(/C=N/n2cnnc2)c1O,34.7% (inactive),20.1,13.3
Cc1cc(C)cc(CC2CC(=O)N(c3cc(C)on3)C2=O)c1 (centres undefined),2.63% (inactive),-16.1,7.19
Cc1cc(C)n(CC2CC(=O)N(c3cc(Cl)cc(Cl)c3)C2=O)n1 (centres undefined),-36.8% (inactive),-33.9,2.19
O=C(CN1C(=O)c2ccccc2S1(=O)=O)NCCSCc1ccco1,36.4% (inactive),6.94,3.38
COC(=O)CC1SC(=O)NC1=O (centres undefined),-1.44% (inactive),-13,4.51
CCOC(=O)c1c(SC)nc(SC)c2c1CCC2,-36.8% (inactive),-48,3.12
CCC(NC(=O)Nc1cc(OC)c(OC)c(OC)c1)(C(F)(F)F)C(F)(F)F,9.36% (inactive),-14.6,2.2
CC(C)Sc1nnc2n(CCc3ccccc3)c(=O)c3c4c(sc3n12)COC(C)(C)C4,0.75% (inactive),-42.2,1.47
N#Cc1nc(COc2ccc(Cl)cc2)oc1N1CCN(Cc2ccccc2)CC1,85.7% (inactive),70.5,7.69
CO[C@H]1C[C@@H]2CC[C@@H](C)[C@@](O)(O2)C(=O)C(=O)N2CCCC[C@H]2C(=O)O[C@H]([C@H](C)C[C@@H]2CC[C@@H](O)[C@H](OC)C2)CC(=O)[C@H](C)C=C(C)[C@@H](O)[C@@H](OC)C(=O)[C@H](C)C[C@H](C)C=CC=CC=C1C,19.1% (inactive),-4.98,2.81
CCCCCNC(=O)C(C#N)c1nc2ccccc2nc1N1CC(C)OC(C)C1 (centres undefined),31% (inactive),-14.9,8.13
COc1cc2nc(N3CCN(C(=O)C4CCCO4)CC3)nc(N)c2cc1OC (centres undefined),-61.2% (inactive),-20.9,2.06
O=C(O)c1nsc(Cl)c1Cl,-41.6% (inactive),-55.8,1.81
O=C1CC(c2ccccc2)n2nc(NS(=O)(=O)c3ccccc3)nc2N1 (centres undefined),6.12% (inactive),25.8,5.04
Cc1ccc(N2C(=O)C3ON(c4ccccc4)C(c4ccncc4)C3C2=O)c(C)c1 (centres undefined),10.2% (inactive),1.38,8.14
c1ccc2c(c1)[nH]c1c(N3CCSCC3)ncnc12,57.2% (inactive),14.5,5.16
Fc1ccccc1-c1nc(NCCCN2CCOCC2)c2ccccc2n1,92.5% (active),79,14.3
Cc1ccc(C2/C(=C(/O)c3cnn(-c4ccccc4)c3C)C(=O)C(=O)N2CCN2CCOCC2)o1 (centres undefined),-41.7% (inactive),-16.4,5.65
O=C(c1ccc2c3c(cccc13)C(=O)N(O)C2=O)N1CCCCC1,63.6% (inactive),65.6,16.2
Cc1cc(C)n(Cc2ccc(C(=O)NCCC3=CCCCC3)o2)n1,-19.5% (inactive),3.39,3.56
CCOc1cccc(-c2nnc3sc(-c4ccco4)nn23)c1,-51.8% (inactive),-46.9,2.36
COC(=O)c1[nH]c(C)c(/C(O)=C2\C(=O)C(=O)N(CCN3CCOCC3)C2c2cccnc2)c1C (centres undefined),-38.7% (inactive),-21.1,3.67

Structure (SMILES),growth inhibition,growth inhibition [1] [%],condensed nuclei [%]
Cc1ccc(SCc2nnc(N)s2)cc1,-4.01% (inactive),13.4,15.1
CCOC(=O)c1[nH]c2ccc(OC)cc2c1NC(=O)CCN1CCC(C)CC1,7.19% (inactive),8.59,9.76
CCOC(=O)c1sc(-n2[nH]c(C)cc2=O)nc1C,14.3% (inactive),-4.21,1.46
COc1ccc(CNc2oc(COc3ccc(Cl)cc3)nc2C#N)cc1,59% (inactive),54.4,24.8
CC(C)(C)C1=Nn2c(nnc2-c2ccccn2)SC1,-24.5% (inactive),-54.2,2.89
O=C(NC1CCCCC1)N1CCSC1=Nc1ccccc1,54.8% (inactive),12.5,9.09
CCOc1cccc(-c2nn3c(-c4ccco4)nnc3s2)c1,19.2% (inactive),-9.06,6.05
CCOC(=O)CSc1nnc2n(Cc3ccccc3)c(=O)c3c4c(sc3n12)CCC4,17.8% (inactive),-5.86,16.9
O=C(CCC(=O)CCN1CCCCC1)CCN1CCCCC1,28.4% (inactive),14.4,16.4
COC(=O)C(NC(=O)c1ccccc1)(Nc1nccs1)C(F)(F)F (centres undefined),60.8% (inactive),20.8,9.01
Cc1ccc2cc(CN(C(=O)c3ccco3)c3ccccc3C)c(=O)[nH]c2c1,-61.6% (inactive),-59.5,2.77
C=CCOC(=O)C1=C(C)OC(N)=C(C#N)C1c1ccoc1 (centres undefined),45.6% (inactive),21.7,6.32
CCN(CC)C(=O)C1CCN(c2ncnc3c2cnn3-c2ccc(C)cc2C)CC1,63.8% (inactive),64.7,6.87
O=C(O)c1cc2sccc2s1,33% (inactive),-8.08,8.44
Cc1onc(-c2ccccc2Cl)c1C(=O)N1CCN(c2nc3ccccc3s2)CC1,55.9% (inactive),62.8,7.24
C=CCNc1nc(-c2ccc(O)c(C(N)=O)c2)cs1,-5% (inactive),38.5,8.5
COC(=O)NC(Nc1sc2c(c1C(N)=O)CCCC2)(C(=O)OC)C(F)(F)F (centres undefined),-86.9% (inactive),-40.6,3.2
CC(NC(=O)NCc1cccnc1)(C(F)(F)F)C(F)(F)F,-58% (inactive),-34.9,7.24
CC(C)N=c1cc2n(-c3ccc(Cl)cc3)c3ccccc3nc-2cc1Nc1ccc(Cl)cc1,39.7% (inactive),87,30.8
CC(C)CCNc1nc2c(cc1C#N)COC(C)(C)C2,12.7% (inactive),2.37,1.81
c1ccc(CN2CCN(c3ncnc4c3[nH]c3ccccc34)CC2)cc1,93.4% (active),88.4,27.8
COC(=O)C1=C(C)N=C2SC(C)C(=O)N2C1/C=C/c1ccccc1OC (centres undefined),-57.1% (inactive),-59.2,1.79
CC1(C)Cc2c(sc3nc(SCC#N)n(C4CCCCC4)c(=O)c23)CO1,25.6% (inactive),23.5,3.8
CC[N+](C)(CC)CCOC(=O)C(O)(c1ccccc1)C1CCCCC1 (centres undefined),-74.7% (inactive),-22.9,4.12
COc1ccc2[nH]c(C)c(C(=O)CN3CCN(C(=O)c4ccco4)CC3)c2c1,-20.9% (inactive),-49.5,3.46

Structure (SMILES),growth inhibition,growth inhibition [1] [%],condensed nuclei [%]
CCOC(=O)c1ccc(N=Cc2nc(-c3ccccc3)oc2OC(C)=O)cc1,6.56% (inactive),-17.5,12.1
Clc1ccc(-n2ncc3c(NCc4cccs4)ncnc32)cc1,-12.9% (inactive),-9.82,2.28
Cc1cccc(OCC(=O)N2CCC(N3CCCCCC3)CC2)c1,-20.3% (inactive),-10.7,13.8
Cc1cc(=O)oc(C)c1C(=O)NCC1CCCO1 (centres undefined),13.8% (inactive),8.51,7.86
Cc1[nH]c2ccc(F)cc2c(=O)c1SC(F)(F)C(F)C(F)(F)F (centres undefined),-7.36% (inactive),-57.2,1.61
COCCCNc1nc(-c2ccncc2)nc2ccccc12,89.9% (inactive),86.6,44.1
CC1(C)Cc2c(C#N)c(SCCOc3ccccc3)nc(N3CCOCC3)c2CO1,-23.3% (inactive),-59.6,0.88
CCCOc1ccc(CSC(CC(=O)O)C(=O)O)cc1 (centres undefined),-29% (inactive),-72.1,0.98
COc1cccc2c(=O)c(SC(F)(F)C(F)C(F)(F)F)c(C)[nH]c12 (centres undefined),94% (active),65.5,36.9
O=C1C(=O)N(Cc2cccnc2)C(c2ccccn2)/C1=C(/O)c1ccc(Br)cc1 (centres undefined),-60.8% (inactive),-51.9,3.93
CC(=O)C1=C(NC(=O)c2ccccc2F)C[C@@H]2[C@H]1C2(C)C,-1.88% (inactive),-28.5,2.19
COC(=O)c1ccc(-c2sc3nc(N4CCOCC4)c4c(c3c2N)CCCC4)o1,89.6% (inactive),82.9,55.6
CCCCC(=O)c1c(C)cc(C)[nH]c1=O,-16.9% (inactive),-46.2,1.27
C=CCNc1nc(C2(C)CC3(CC(C)(C)OC3=O)C(=O)O2)cs1 (centres undefined),-18.2% (inactive),-56.2,1.83
CN(C)CC(O)COc1ccc(-c2ccc(C#N)cc2)cc1 (centres undefined),90.2% (active),86,7.89
Clc1ccccc1-c1nn2c(-c3ccccn3)nnc2s1,-1.22% (inactive),21.5,15.7
COC(=O)C1C(=O)CC(C)(O)C(C(=O)OC)C1c1ccccc1F (centres undefined),19% (inactive),-32.9,2.72
COc1ccc(C2CC(=O)c3sc(N)nc3C2)cc1 (centres undefined),57.6% (inactive),22.2,1.99
COC(=O)C(NC(C)=O)(Nc1ccc(Br)cn1)C(F)(F)F (centres undefined),-46.6% (inactive),-39,2.33
CCCSc1nc(C)c(CC(=O)O)c(=O)[nH]1,-32.6% (inactive),-21,3.23
CN(C)CC(O)COc1cccc(OCC(O)CN(C)C)c1 (centres undefined),-49% (inactive),-41,5.18
S=C(N=Nc1ccccc1)NNc1ccccc1,5.63% (inactive),9.94,9.9
Cc1nn(C)cc1C1C2=C(CC(C)(C)CC2=O)OC2=C1C(=O)CC(C)(C)C2,-19.8% (inactive),-38.9,2.88
